From ChEMBL document CHEMBL3988442, “University of Dundee, Small-Polar-MMV Screening Library” (2021)

target: T1, Aspartate--tRNA(Asp/Asn) ligase (Mycobacterium tuberculosis (strain ATCC 25618 / H37Rv)) (UniProt P9WFW3); assay: Assay for Asp RNA synthetase-1 from Mycobacterium tuberculosis; format: functional; parameters: scale not given: direction of the effect not stated beside the values; settings: 30 µM; note: in the data most compounds retested in dose-response had high values
T1 sequence (whole entry): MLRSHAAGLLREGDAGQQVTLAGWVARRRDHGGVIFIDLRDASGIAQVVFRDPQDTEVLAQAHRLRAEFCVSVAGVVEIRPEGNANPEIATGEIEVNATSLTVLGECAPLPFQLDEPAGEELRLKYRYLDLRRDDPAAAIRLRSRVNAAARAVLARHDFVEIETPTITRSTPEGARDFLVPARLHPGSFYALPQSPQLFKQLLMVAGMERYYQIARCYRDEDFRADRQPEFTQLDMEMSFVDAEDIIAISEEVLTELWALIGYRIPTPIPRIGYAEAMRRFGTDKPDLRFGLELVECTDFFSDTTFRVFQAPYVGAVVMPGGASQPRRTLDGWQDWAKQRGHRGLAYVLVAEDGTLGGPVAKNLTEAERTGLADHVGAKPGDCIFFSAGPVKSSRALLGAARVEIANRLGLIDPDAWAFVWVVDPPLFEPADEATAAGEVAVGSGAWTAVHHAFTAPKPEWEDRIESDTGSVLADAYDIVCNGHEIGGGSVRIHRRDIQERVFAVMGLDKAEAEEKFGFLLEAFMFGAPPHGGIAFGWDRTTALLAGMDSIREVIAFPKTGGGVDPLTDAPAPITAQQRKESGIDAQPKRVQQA

In order of rising Percent Effect:
1. COCC(C)NC(=O)c1cc(Br)c2c(c1)OCCO2 (stereo not given)  -9.24%
2. COc1cc(OC)c(C2Nc3cc(Cl)ccc3C3=NCCN32)cc1OC (stereo not given)  -6.02%
3. CCOc1ccc(C#N)cc1NCC(=O)Nc1cc(C)no1  -5.54%
4. CC(C)c1nc(C(=O)N2CCCC(n3cncn3)C2)c[nH]1 (stereo not given)  -5.02%
5. COc1nc2c(cc1C(=O)N1C[C@H](N)C[C@H]1C(=O)NC(C)C)CCC2  -4.9%
6. CC(c1nc(C2CC2)no1)N1CCN(Cc2ccsc2)CC1 (stereo not given)  -4.63%
7. CS(=O)(=O)NCc1nnc2n1CCN(Cc1cccs1)C2  -4.17%
8. NCCn1nc(C2CCN(Cc3ccc(Cl)c(Cl)c3)C2)c2nccnc21 (stereo not given)  -4%
9. COc1cc(C(=O)Nc2c(C)noc2C)ccc1C  -3.4%
10. CC(C)(C)NC(=O)CN1CCN(C(=O)Nc2ccc(F)cc2F)CC1  -2.94%
11. Cn1cc(CN2CCN(Cc3nccn3C)CC2)cn1  -2.81%
12. O=C(c1cnoc1)N1CCC[C@]2(C[C@H](Oc3ncccc3F)CO2)C1  -2.03%
13. Cc1noc(C)c1C(=O)NCc1ccc(N2CCOC(C)C2)nc1 (stereo not given)  -1.75%
14. Cc1nccn1C1CCCN(C(=O)C2=NN(C)C(=O)CC2)C1 (stereo not given)  -1.52%
15. OCCC1CN(C2CCC2)CCN1C1CCCC1 (stereo not given)  -1.5%
16. Cc1ccccc1CC(=O)N(C)C1CCN(c2ccccn2)CC1  -1.19%
17. COCc1nc(N(C)C)ncc1C(=O)Nc1ccn(C)n1  -1.07%
18. CC(C)COCc1cncc2c1CCN(Cc1cnn(C)c1)C2  -0.981%
19. Cc1ccc2c(ccn2CCC(=O)NC[C@@H]2CCCN3CCCC[C@H]23)c1  -0.958%
20. Cc1ccn(CCC(=O)N2CCOC(c3nc(-c4cccs4)no3)C2)n1 (stereo not given)  -0.897%
21. CN(Cc1ccc2c(c1)OCO2)Cc1nc2c(cnn2C)c(=O)[nH]1  -0.843%
22. O=C(CN1CCCCC1Cn1cncn1)NC1CCN(C2CC2)CC1 (stereo not given)  -0.234%
23. Cc1c(F)cc(C(=O)O)cc1S(=O)(=O)Nc1cccc(C(F)F)c1  -0.0333%
24. Cc1ncc2c(n1)CN(Cc1noc(C3CC3)n1)CC2  0.182%
25. CCCOc1ccc(CNC(=O)N2CCC(C(N)=O)C2)cc1 (stereo not given)  0.4%
26. O=C1NC2(CCN(Cc3nccs3)CC2)CC1c1ccncc1 (stereo not given)  0.717%
27. COc1c(CNC2CCSc3ccc(F)cc32)c(C)nn1C (stereo not given)  0.879%
28. CC(C)(C)c1nnc(CN2CCN(S(C)(=O)=O)CC2)o1  1.17%
29. CCCOCC(=O)NS(=O)(=O)c1ccc2c(c1)OCCCO2  1.8%
30. Cc1noc([C@H]2C[C@H]3OCC[C@H]3N(Cc3ccc4c(c3)OCO4)C2)n1  2.03%
31. CC(NC(=O)NCC1(c2ccc(F)cc2)CCC1)c1nncn1C (stereo not given)  2.25%
32. O=C(C1CCCc2[nH]ncc21)N1CCCC1 (stereo not given)  2.61%
33. CCCc1n[nH]c(C2CN(CCNS(=O)(=O)CC)CCO2)n1 (stereo not given)  2.63%
34. CCOc1ccc(-n2nnc(C(=O)O)c2-c2ccncc2)cc1  3.77%
35. O=C(NCCNc1ncccn1)N1CCCC(C(F)(F)F)C1 (stereo not given)  4.41%
36. O=C(c1cccc(CNS(=O)(=O)c2ccccc2F)c1)N1CCCC1  5.13%
37. Cc1occc1C(=O)N1CCC[C@]2(C[C@@H](OCc3ccncc3)CO2)C1  6.93%
38. O=C(Nc1cccc(Cl)c1)c1nn(C2CCS(=O)(=O)C2)c2c1CCCC2 (stereo not given)  6.98%
39. Cc1nn(CC(=O)N2CCN(c3ccccc3F)CC2)c(C)c1Cl  8.8%
40. COCC1CN(Cc2ccc(C)o2)Cc2cn(C)nc21 (stereo not given)  11.7%

target: Shiga toxin 2 (Escherichia coli O157:H7) (UniProt P09385+P09386); assay: E. coli 0.157:H7 Shiga Toxin SOP - stx2 screening assay; format: functional; parameters: scale not given: direction of the effect not stated beside the values; settings: 30 µM

In order of falling Percent Effect:
1. Cc1ccn(CCC(=O)N2CCOC(c3nc(-c4cccs4)no3)C2)n1 (stereo not given)  37.2%
2. CC(NC(=O)NCC1(c2ccc(F)cc2)CCC1)c1nncn1C (stereo not given)  32.9%
3. CN(Cc1ccc2c(c1)OCO2)Cc1nc2c(cnn2C)c(=O)[nH]1  27.6%
4. O=C(c1cccc(CNS(=O)(=O)c2ccccc2F)c1)N1CCCC1  22.1%
5. Cc1nccn1C1CCCN(C(=O)C2=NN(C)C(=O)CC2)C1 (stereo not given)  19%
6. CCCOCC(=O)NS(=O)(=O)c1ccc2c(c1)OCCCO2  17.6%
7. COc1nc2c(cc1C(=O)N1C[C@H](N)C[C@H]1C(=O)NC(C)C)CCC2  12.5%
8. Cc1c(F)cc(C(=O)O)cc1S(=O)(=O)Nc1cccc(C(F)F)c1  12.3%
9. OCCC1CN(C2CCC2)CCN1C1CCCC1 (stereo not given)  7.89%
10. Cc1ccccc1CC(=O)N(C)C1CCN(c2ccccn2)CC1  6.11%
11. O=C(Nc1cccc(Cl)c1)c1nn(C2CCS(=O)(=O)C2)c2c1CCCC2 (stereo not given)  5.07%
12. CS(=O)(=O)NCc1nnc2n1CCN(Cc1cccs1)C2  3.79%
13. O=C1NC2(CCN(Cc3nccs3)CC2)CC1c1ccncc1 (stereo not given)  2.04%
14. O=C(NCCNc1ncccn1)N1CCCC(C(F)(F)F)C1 (stereo not given)  1.25%
15. CCCOc1ccc(CNC(=O)N2CCC(C(N)=O)C2)cc1 (stereo not given)  -0.133%
16. Cc1noc([C@H]2C[C@H]3OCC[C@H]3N(Cc3ccc4c(c3)OCO4)C2)n1  -3.36%
17. O=C(CN1CCCCC1Cn1cncn1)NC1CCN(C2CC2)CC1 (stereo not given)  -4.41%
18. O=C(C1CCCc2[nH]ncc21)N1CCCC1 (stereo not given)  -4.59%
19. Cc1ccc2c(ccn2CCC(=O)NC[C@@H]2CCCN3CCCC[C@H]23)c1  -5.27%
20. COc1cc(C(=O)Nc2c(C)noc2C)ccc1C  -5.89%
21. O=C(c1cnoc1)N1CCC[C@]2(C[C@H](Oc3ncccc3F)CO2)C1  -8.52%
22. CC(C)c1nc(C(=O)N2CCCC(n3cncn3)C2)c[nH]1 (stereo not given)  -8.87%
23. COc1c(CNC2CCSc3ccc(F)cc32)c(C)nn1C (stereo not given)  -10.4%
24. COCC(C)NC(=O)c1cc(Br)c2c(c1)OCCO2 (stereo not given)  -10.8%
25. CC(c1nc(C2CC2)no1)N1CCN(Cc2ccsc2)CC1 (stereo not given)  -11.4%
26. CCOc1ccc(C#N)cc1NCC(=O)Nc1cc(C)no1  -11.5%
27. COCC1CN(Cc2ccc(C)o2)Cc2cn(C)nc21 (stereo not given)  -13.2%
28. CCCc1n[nH]c(C2CN(CCNS(=O)(=O)CC)CCO2)n1 (stereo not given)  -17%
29. COCc1nc(N(C)C)ncc1C(=O)Nc1ccn(C)n1  -19.2%
30. CCOc1ccc(-n2nnc(C(=O)O)c2-c2ccncc2)cc1  -21.9%
31. CC(C)(C)c1nnc(CN2CCN(S(C)(=O)=O)CC2)o1  -26.2%
32. Cc1occc1C(=O)N1CCC[C@]2(C[C@@H](OCc3ccncc3)CO2)C1  -29.1%
33. CC(C)COCc1cncc2c1CCN(Cc1cnn(C)c1)C2  -36.8%
34. Cn1cc(CN2CCN(Cc3nccn3C)CC2)cn1  -37.2%
35. Cc1nn(CC(=O)N2CCN(c3ccccc3F)CC2)c(C)c1Cl  -39.1%
36. CC(C)(C)NC(=O)CN1CCN(C(=O)Nc2ccc(F)cc2F)CC1  -44.1%
37. Cc1ncc2c(n1)CN(Cc1noc(C3CC3)n1)CC2  -46.9%
38. COc1cc(OC)c(C2Nc3cc(Cl)ccc3C3=NCCN32)cc1OC (stereo not given)  -48.2%
39. Cc1noc(C)c1C(=O)NCc1ccc(N2CCOC(C)C2)nc1 (stereo not given)  -60.1%
40. NCCn1nc(C2CCN(Cc3ccc(Cl)c(Cl)c3)C2)c2nccnc21 (stereo not given)  -105%
